Compounds with a hit are over-represented: about 3.5% of the library has one in this group of screens.
Autofluor counter = flagged as autofluorescent in microsphere protease counterscreen | fluorescence intensity (test concentration not listed) | compound autofluorescence counterscreen, microsphere flow cytometry; hits give high values | AID 624483 | actives 3.1% (n = 360,000); in the data active = fluorescence intensity above about 16000; inconclusive = no clear call, values can overlap the other calls
Anthrax LF inh2 = Bacillus anthracis LF protease inhibitors, primary screen, biochemical, multiplex microsphere, MLPCN library; multiplex microsphere protease cleavage assay; inhibition, % at 10 µM; Lethal factor (Bacillus anthracis), P15917; actives 0.12% (n = 360,000); note: plate controls were buffer without enzyme for full effect and enzyme alone for no effect
Target sequence (P15917 whole entry, looked up): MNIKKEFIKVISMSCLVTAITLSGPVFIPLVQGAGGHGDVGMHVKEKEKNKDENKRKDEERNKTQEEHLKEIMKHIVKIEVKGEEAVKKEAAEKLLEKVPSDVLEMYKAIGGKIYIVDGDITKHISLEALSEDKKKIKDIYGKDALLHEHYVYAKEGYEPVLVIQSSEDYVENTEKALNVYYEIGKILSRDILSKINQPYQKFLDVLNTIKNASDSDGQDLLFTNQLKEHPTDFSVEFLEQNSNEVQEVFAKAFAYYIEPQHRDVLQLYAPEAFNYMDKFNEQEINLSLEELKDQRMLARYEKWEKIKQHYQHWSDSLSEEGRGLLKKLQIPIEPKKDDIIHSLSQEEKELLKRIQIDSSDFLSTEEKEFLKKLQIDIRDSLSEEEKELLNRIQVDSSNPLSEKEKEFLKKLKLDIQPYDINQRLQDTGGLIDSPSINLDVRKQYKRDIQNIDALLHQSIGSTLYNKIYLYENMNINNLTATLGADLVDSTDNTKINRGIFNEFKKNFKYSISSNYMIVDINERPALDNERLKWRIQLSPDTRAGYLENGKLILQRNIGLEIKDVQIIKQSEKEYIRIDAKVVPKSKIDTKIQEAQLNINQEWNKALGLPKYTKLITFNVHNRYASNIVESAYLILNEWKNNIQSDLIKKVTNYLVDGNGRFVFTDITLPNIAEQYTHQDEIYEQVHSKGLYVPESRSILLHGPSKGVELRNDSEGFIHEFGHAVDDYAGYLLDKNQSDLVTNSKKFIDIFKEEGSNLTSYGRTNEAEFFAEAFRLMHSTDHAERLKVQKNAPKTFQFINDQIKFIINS
BoNT-F LC inh = BoNT/F light chain protease inhibitors, primary screen, biochemical, flow cytometry, MLPCN library; actives 0.22% (n = 360,000); Botulinum neurotoxin type F light chain protease (Clostridium botulinum); inhibition, % at 10 µM; Multiplex microsphere protease cleavage assay; in the data active = inhibition above about 35%, passing the limit was not always enough; inconclusive = no clear call, values can overlap the other calls; note: plate controls were buffer without enzyme for full effect and enzyme alone for no effect
BoNT-A LC inh2 = BoNT/A light chain protease inhibitors, primary screen, biochemical, flow cytometry, MLPCN library. Botulinum neurotoxin type A light chain protease (Clostridium botulinum A str. ATCC 3502). multiplex microsphere protease substrate cleavage. actives 0.17% (n = 360,000). inhibition, % at 10 µM; note: plate controls were buffer without enzyme for full effect and enzyme alone for no effect
Active calls of the source: *; ? = inconclusive. Cut-off read from the data, not from the text of the source, unless noted: active = inhibition above about 30%; inconclusive = no clear call, values can overlap the other calls; inactive = below that.

SMILES	Autofluor counter	Anthrax LF inh2	BoNT-F LC inh	BoNT-A LC inh2
CSC1=C(C#N)C(c2ccccc2C)C(C#N)=C(N)N1 (stereo not given)	23095*	0	-5	?
Cc1c(CN(C)C(=O)c2ccc(Br)o2)cnn1C	19727*	1	-1	?
COCCOC(=O)c1c(C)oc2ccc(OC(=O)c3cccs3)cc12	22293*	3	2	2
CCOC(=O)N1CCC(Nc2nc(OC)nc(OC)n2)CC1	22300*	-3	1	?
CCOc1cc(/C=C2\SC(=S)N(Nc3ccccc3)C2=O)ccc1O	3712	42*	30	39*
CCOc1ccc(NC(=O)CN(C)Cc2ccc3c(c2)OCO3)cc1S(=O)(=O)N1CCCC1	3622	-2	-1	0
CC(C)(C)NC(=O)CN(Cc1cccs1)C(=O)C1COc2ccccc2O1 (stereo not given)	23568*	0	-1	-1
CCCCCCN1C[C@H](n2cc(C3CC3)nn2)[C@@H](O)C[C@@H]1c1ccc(OC)cc1	3404	-5	6	0
Nc1nc(CN2CCN(Cc3ccccc3)CC2)nc(Nc2ccccc2)n1	19782*	0	9	7
OCCN1CCN(C(=S)c2ccc(Br)cc2)CC1	21663*	-4	8	?
Cc1nnc(-c2cnn(-c3ccccc3)c2N)n1Cc1ccccc1	20987*	-3	-2	-1
COc1c(C)cc(Br)cc1C(=O)O	22363*	-5	-2	0
CCOC(=O)Cc1csc(NC(=O)c2ccc(C)o2)n1	8273	0	-3	0
CSc1ncccc1C(=O)OCC(=O)Nc1ccc(N2CCOCC2)cc1	3558	1	-4	0
CC1(C(=O)Nc2c(F)c(F)c(F)c(F)c2F)CC1(Br)Br (stereo not given)	4037	31*	?	2
COc1ccccc1NC(=O)c1nnn(Cc2ccccc2)c1NC(=O)C(F)(F)F	8810	-6	6	2
Brc1c(CSc2nncn2-c2ccccc2)nc2sccn12	19506*	-6	5	3
COc1ccc(Cl)cc1NC(=O)CN(C)C(=O)c1cc2c(s1)CCC(C)C2 (stereo not given)	5203	2	8	1
COc1ccc(CNC(=O)c2cc(S(=O)(=O)N3CCCCC3)ccc2Cl)cc1OC	3567	-4	2	0
C=CCn1c(C)cc(C(=O)CSc2nc3ccccc3c(=O)[nH]2)c1C	3072	0	-3	0
CCOC(=O)N1CCN(C(=O)CSCC(=O)Nc2nc(-c3ccccc3)cs2)CC1	23127*	-1	-2	0
NS(=O)(=O)c1ccc(-c2ccc(/C=N/NC(=O)c3ccc([N+](=O)[O-])cc3)o2)cc1	3994	2	6	1
Cn1c(SCC(=O)Nc2nc3c(s2)CCCC3)nnc1-c1ccccc1	20299*	-6	-2	-1
COC(=O)c1ccccc1NC(=O)C1CCCN(S(=O)(=O)c2ccccc2)C1 (stereo not given)	19578*	3	4	?
O=C(O)CCC(=O)Nc1ccccc1C(=O)NC1CCCCC1	2663	-1	-10	0
SMILES	Autofluor counter	Anthrax LF inh2	BoNT-F LC inh	BoNT-A LC inh2
COC(=O)C1=CN(c2cccc(Cl)c2)C=C(C(=O)OC)C1c1cccc(OC)c1	5641	0	-4	0
Cc1nnc2n(-c3ccccc3)c(=O)c3c4c(sc3n12)CC(C)CC4 (stereo not given)	18626*	3	2	3
O=C(CN1CCN(Cc2ccccc2)C1=O)NCCCN1CCOCC1	5999	-2	-1	0
C[C@H](O)CNC(=O)c1[nH]cnc1C(=O)Nc1ccc(CNC(=O)OC(C)(C)C)cc1	4216	-4	-9	0
Cc1ccc(-c2nc(CSCC(=O)NCCN3CCN(Cc4ccccc4)CC3)c(C)o2)cc1	17085*	-3	-5	-3
CCOc1ccc(NS(=O)(=O)c2cc(C(=O)N3CCN(c4ccccc4O)CC3)ccc2Cl)cc1	5326	0	-8	1
O=C(CCCSc1nc2ccccc2[nH]1)N1CCN(c2ccccc2)CC1	20365*	0	6	5
Cc1ccc(N2CCN(S(=O)(=O)c3ccc4c(c3)n(C)c(=O)c(=O)n4C)CC2C)cc1 (stereo not given)	9801	2	-6	-2
C=CCN1C(=O)c2ccc(C(=O)N3CCN(S(=O)(=O)c4ccccc4Br)CC3)cc2C1=O	5604	1	1	0
CCCCNC(=O)C(CC)(ONc1ccccc1C(F)(F)F)c1ccccc1 (stereo not given)	3449	4	-3	1
CC(C)(C)NC(=O)c1ccc2nccnc2c1	16956*	-1	-2	-2
COc1cccc(NC(=O)c2ccc(-n3cnnn3)cc2)c1	5980	4	18	2
C=CCn1c(SCCOc2ccc(OC)cc2)nnc1C(C)NC(=O)c1ccc(OC)cc1 (stereo not given)	8159	-3	-9	0
CCc1sc(C(=O)Nc2ccsc2C(=O)OC)cc1Br	16369*	-4	-4	0
CC(C)(C)c1csc(SCC(=O)Nc2ccc(Cl)cn2)n1	18967*	-8	1	2
O=C(COc1ccc(F)cc1)Nc1nnc(-c2ccncc2)s1	18059*	-4	-8	-3
Cc1ccc(S(=O)(=O)NCCNC(=O)CN2CCOCC2)cc1	2974	-5	-2	-1
Cc1ccccc1C(=O)NNC1=NCCC1	17045*	0	-1	-1
Cc1cc(N2C(=O)C3C4c5ccccc5C(c5ccccc54)C3C2=O)no1 (stereo not given)	21886*	-3	3	2
CCOC(=O)c1cc(OC(=O)c2ccccc2OC)n(-c2ccccc2)n1	20755*	-16	11	?
COc1ccccc1CNC(=O)c1ccccc1NS(C)(=O)=O	20558*	0	0	0
CCOC(=O)CC1NC(=O)c2ccccc21 (stereo not given)	2467	-2	-4	-1
CCC(C)c1ccccc1NC(=S)NC(=O)c1ccco1 (stereo not given)	?	-9	-37	-25
Cc1nnc(NC(=O)C2CCCCC2)s1	22880*	-3	-4	?
CCN(CC)Cc1c(C(=O)N/N=C(\C)c2ccncc2)nnn1-c1nonc1N	2979	9	-7	1
SMILES	Autofluor counter	Anthrax LF inh2	BoNT-F LC inh	BoNT-A LC inh2
Cc1ccc(NS(=O)(=O)c2ccc(C(=O)Nc3nncs3)cc2)cc1	4231	-5	0	0
COC(=O)c1cccc(NC(=O)c2nn(C(C)C)c(=O)c3ccccc23)c1	17352*	-1	-4	?
O=C(CNC(=O)c1ccccc1F)OC(C(=O)Nc1cc(C(F)(F)F)ccc1Cl)c1ccccc1 (stereo not given)	22099*	0	4	2
O=C(NCc1ccc2c(c1)OCO2)c1cccc([N+](=O)[O-])c1	2511	0	2	0
COc1cc(C(=O)Nc2ccc(Br)cc2C(=O)c2cc(OC)c(OC)c(OC)c2)cc(OC)c1OC	24193*	-2	-2	0
CC(NC(=O)CCC(=O)NC(C)c1ccccc1)c1ccccc1 (stereo not given)	3204	4	-12	-1
COC(CNC(=O)CCc1c(C)nc2c(-c3ccccc3)c(C)nn2c1C)OC	3747	8	-5	-4

Screens (PubChem)
